Test results taken from the supplement of paper PMC10849652.
Targets with a hit are over-represented here; the source holds about 7,900 in all. About 0.6% of all pairs of compound and target were hits. A number with no mark means an inactive call.

What was measured:
Assay in all cases: log2 fold change, soluble protein after heating vs DMSO (PISA); higher = thermal stabilisation; K562 cells, 10 uM, 30 min; active = over 0.2 and 3.5 SD of the protein, either way, in both replicates (recomputed)
[1] = compound: COC1=CC=C(C=C1)CN2C=CC3=C2C=C(C=C3)C(=O)NO
Outline: (§1)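 Soluble protein was quantified by TMTpro 16plex LC-MS/MS after channel sums were equalised. It was obtained as the supernatant after 21,000xg for 90 min from pooled aliquots of K562 cells (2×10^6 cells/mL, 10 μM compound, 30 min) heated for 3 min across 48°C-58°C and extracted in PBS with 0.5% NP-40 at 4°C. Thermal stability values are relative to control samples and come from duplicates. They are given as log2 fold changes.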

filanesib = compound: CON(C)C(=O)N1N=C(c2cc(F)ccc2F)S[C@@]1(CCCN)c1ccccc1 [filanesib]
Outline: as §1

zotarolimus = compound: CO[C@H]1C[C@@H]2CC[C@@H](C)[C@@](O)(O2)C(=O)C(=O)N2CCCC[C@H]2C(=O)O[C@H]([C@H](C)C[C@@H]2CC[C@H](n3cnnn3)[C@H](OC)C2)CC(=O)[C@H](C)/C=C(\C)[C@@H](O)[C@@H](OC)C(=O)[C@H](C)C[C@H](C)/C=C/C=C/C=C/1C [zotarolimus]
Outline: as §1

idasanutlin = compound: COc1cc(C(=O)O)ccc1NC(=O)[C@@H]1N[C@@H](CC(C)(C)C)[C@](C#N)(c2ccc(Cl)cc2F)[C@H]1c1cccc(Cl)c1F [idasanutlin]
Outline: as §1

alisertib = compound: COc1cc(Nc2ncc3c(n2)-c2ccc(Cl)cc2C(c2c(F)cccc2OC)=NC3)ccc1C(=O)O [alisertib]
Outline: as §1

[2] = compound: COc1cc2nc(-c3cc(F)ccc3O)nc(N[C@@H]3CNC[C@H]3C(C)(C)O)c2cc1OC
Outline: as §1

gefitinib = compound: COc1cc2ncnc(Nc3ccc(F)c(Cl)c3)c2cc1OCCCN1CCOCC1 [gefitinib]
Outline: as §1

[3] = compound: COc1cccc2cc(-c3nc([C@H]4CC[C@H](C(=O)O)CC4)n4ncnc(N)c34)[nH]c12
Outline: as §1

lapatinib = compound: CS(=O)(=O)CCNCc1ccc(-c2ccc3ncnc(Nc4ccc(OCc5cccc(F)c5)c(Cl)c4)c3c2)o1 [lapatinib]
Outline: as §1

pictilisib = compound: CS(=O)(=O)N1CCN(Cc2cc3nc(-c4cccc5[nH]ncc45)nc(N4CCOCC4)c3s2)CC1 [pictilisib]
Outline: as §1

Sequence of UniProt Q7Z7N9 (Q7Z7N9 whole entry, looked up): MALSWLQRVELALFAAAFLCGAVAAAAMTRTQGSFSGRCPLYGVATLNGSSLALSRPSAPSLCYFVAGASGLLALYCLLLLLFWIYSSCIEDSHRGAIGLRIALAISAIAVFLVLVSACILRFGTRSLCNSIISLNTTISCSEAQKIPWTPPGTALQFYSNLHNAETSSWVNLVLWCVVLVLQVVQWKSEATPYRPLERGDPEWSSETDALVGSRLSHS
Sequence of UniProt P21796 (P21796 whole entry, looked up): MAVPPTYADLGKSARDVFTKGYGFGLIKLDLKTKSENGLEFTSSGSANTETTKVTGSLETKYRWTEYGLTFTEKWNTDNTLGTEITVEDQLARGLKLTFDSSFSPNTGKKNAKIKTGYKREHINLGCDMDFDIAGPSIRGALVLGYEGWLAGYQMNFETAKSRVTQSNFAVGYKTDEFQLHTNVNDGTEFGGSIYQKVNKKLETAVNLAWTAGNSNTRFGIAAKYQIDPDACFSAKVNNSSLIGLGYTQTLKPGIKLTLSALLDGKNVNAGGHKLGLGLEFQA
Sequence of UniProt Q8N3P4 (Q8N3P4 whole entry, looked up): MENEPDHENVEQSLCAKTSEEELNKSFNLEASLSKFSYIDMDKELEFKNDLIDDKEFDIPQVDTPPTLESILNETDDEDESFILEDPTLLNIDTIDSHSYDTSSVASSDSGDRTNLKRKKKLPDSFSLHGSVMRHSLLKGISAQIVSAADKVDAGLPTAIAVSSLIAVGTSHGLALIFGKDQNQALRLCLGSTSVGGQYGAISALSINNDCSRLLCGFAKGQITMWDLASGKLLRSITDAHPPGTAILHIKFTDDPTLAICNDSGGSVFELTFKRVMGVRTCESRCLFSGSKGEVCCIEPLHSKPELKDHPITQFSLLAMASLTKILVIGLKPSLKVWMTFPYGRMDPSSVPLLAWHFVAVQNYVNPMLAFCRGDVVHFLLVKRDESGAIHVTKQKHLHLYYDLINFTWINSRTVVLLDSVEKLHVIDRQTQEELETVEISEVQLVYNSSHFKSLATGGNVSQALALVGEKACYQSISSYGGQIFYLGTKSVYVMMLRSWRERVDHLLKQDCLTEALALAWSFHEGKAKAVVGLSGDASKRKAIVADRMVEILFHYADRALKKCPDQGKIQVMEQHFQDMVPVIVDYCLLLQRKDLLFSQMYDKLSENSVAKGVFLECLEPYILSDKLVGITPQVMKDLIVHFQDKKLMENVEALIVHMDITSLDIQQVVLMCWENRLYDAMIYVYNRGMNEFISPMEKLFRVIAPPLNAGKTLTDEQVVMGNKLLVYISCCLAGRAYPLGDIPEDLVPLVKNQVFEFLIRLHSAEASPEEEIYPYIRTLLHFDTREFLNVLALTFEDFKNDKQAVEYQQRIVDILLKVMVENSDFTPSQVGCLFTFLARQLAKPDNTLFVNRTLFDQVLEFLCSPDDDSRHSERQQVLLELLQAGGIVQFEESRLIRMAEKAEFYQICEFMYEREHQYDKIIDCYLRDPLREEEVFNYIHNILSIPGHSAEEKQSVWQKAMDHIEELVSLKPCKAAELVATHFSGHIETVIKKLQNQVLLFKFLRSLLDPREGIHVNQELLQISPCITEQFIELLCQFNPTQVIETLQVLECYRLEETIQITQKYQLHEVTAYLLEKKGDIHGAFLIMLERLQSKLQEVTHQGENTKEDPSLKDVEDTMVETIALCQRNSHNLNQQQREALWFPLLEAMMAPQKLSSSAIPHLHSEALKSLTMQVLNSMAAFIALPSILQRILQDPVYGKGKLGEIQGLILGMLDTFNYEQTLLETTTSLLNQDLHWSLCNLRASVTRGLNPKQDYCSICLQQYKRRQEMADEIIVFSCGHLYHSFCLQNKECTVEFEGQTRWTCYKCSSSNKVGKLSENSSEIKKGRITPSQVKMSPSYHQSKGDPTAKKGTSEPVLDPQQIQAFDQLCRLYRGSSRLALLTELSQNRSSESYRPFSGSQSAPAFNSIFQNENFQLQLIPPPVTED
Sequence of UniProt Q9Y4E8 (Q9Y4E8 whole entry, looked up): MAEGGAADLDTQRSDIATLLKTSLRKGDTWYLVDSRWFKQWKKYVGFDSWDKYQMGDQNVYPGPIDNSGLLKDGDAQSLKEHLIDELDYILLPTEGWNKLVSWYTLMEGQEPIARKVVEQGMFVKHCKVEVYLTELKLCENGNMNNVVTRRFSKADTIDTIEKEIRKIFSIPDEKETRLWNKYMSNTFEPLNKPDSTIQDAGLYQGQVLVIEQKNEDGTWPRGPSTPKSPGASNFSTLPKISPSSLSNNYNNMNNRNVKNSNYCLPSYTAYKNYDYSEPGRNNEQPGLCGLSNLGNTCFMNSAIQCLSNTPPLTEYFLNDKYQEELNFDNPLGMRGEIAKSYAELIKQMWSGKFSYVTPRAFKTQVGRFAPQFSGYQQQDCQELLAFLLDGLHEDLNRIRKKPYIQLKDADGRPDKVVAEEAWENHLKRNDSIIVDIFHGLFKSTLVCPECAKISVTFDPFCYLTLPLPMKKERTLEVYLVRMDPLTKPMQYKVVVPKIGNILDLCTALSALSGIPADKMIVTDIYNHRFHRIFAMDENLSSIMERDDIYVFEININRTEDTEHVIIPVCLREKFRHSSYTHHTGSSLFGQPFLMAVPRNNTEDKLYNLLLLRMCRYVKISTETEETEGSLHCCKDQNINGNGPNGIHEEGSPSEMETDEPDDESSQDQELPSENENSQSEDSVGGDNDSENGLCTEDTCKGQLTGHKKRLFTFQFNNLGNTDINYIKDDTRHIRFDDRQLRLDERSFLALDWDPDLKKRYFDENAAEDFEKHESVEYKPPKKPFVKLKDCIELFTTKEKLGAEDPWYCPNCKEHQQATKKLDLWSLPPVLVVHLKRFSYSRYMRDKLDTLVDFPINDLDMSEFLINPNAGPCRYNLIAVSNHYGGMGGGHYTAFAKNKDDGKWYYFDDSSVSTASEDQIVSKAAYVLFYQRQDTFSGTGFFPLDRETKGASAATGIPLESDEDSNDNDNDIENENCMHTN
Sequence of UniProt Q5U3C3 (Q5U3C3 whole entry, looked up): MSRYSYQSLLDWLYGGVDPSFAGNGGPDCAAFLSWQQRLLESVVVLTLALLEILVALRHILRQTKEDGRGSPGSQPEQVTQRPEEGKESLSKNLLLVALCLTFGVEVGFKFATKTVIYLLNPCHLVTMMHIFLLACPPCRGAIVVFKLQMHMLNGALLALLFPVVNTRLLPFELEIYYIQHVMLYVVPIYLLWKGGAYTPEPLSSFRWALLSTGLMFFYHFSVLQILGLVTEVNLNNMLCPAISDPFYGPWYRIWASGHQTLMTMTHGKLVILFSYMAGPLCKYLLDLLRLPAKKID
Sequence of UniProt Q6NXR4 (Q6NXR4 whole entry, looked up): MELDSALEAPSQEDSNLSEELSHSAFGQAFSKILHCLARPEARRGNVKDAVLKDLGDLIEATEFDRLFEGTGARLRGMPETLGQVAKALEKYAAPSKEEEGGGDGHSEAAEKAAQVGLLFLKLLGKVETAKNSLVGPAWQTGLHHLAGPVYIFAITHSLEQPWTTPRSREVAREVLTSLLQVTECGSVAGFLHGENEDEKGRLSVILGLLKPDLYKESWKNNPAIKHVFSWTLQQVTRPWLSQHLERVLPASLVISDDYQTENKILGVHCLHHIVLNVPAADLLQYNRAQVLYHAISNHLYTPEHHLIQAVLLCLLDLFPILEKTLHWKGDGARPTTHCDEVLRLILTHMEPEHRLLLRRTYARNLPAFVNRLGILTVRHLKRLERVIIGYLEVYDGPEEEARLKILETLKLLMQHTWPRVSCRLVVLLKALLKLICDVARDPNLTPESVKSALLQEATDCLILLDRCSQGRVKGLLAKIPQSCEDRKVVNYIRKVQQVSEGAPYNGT
Sequence of UniProt Q96K49 (Q96K49 whole entry, looked up): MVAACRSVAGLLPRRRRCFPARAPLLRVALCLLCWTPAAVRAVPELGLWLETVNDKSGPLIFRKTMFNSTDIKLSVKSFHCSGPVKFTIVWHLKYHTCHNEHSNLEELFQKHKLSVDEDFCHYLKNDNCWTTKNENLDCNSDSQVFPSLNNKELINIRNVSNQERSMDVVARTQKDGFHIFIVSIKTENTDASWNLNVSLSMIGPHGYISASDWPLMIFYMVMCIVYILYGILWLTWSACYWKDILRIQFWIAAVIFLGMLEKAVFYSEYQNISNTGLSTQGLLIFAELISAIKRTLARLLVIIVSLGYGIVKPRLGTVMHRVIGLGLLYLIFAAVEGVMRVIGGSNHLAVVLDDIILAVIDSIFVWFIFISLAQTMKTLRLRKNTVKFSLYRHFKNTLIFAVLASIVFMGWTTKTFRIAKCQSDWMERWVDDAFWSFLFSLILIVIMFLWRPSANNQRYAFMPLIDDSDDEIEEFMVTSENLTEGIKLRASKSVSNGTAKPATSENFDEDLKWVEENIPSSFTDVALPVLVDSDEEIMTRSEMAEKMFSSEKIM
Sequence of UniProt Q9BUB7 (Q9BUB7 whole entry, looked up): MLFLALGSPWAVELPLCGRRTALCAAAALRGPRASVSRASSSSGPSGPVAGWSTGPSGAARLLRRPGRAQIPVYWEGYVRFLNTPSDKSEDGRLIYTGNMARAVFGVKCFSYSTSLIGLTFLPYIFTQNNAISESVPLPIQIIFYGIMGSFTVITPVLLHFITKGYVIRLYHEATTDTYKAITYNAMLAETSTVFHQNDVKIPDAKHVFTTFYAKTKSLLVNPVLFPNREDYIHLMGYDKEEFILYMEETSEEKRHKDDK
Sequence of UniProt P51809 (P51809 whole entry, looked up): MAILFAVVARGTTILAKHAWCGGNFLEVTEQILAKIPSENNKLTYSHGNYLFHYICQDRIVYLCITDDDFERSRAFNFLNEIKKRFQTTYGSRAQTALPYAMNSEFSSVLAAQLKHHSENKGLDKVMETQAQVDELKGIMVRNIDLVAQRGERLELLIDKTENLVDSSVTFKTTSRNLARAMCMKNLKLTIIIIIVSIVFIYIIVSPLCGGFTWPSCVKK
Sequence of UniProt Q99757 (Q99757 whole entry, looked up): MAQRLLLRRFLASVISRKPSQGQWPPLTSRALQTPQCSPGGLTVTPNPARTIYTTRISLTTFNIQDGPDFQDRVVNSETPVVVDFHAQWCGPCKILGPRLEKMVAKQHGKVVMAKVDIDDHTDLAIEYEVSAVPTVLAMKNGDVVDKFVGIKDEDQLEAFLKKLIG

Target	log2 fold change [1]	log2 fold change (filanesib)	log2 fold change (zotarolimus)	log2 fold change (idasanutlin)	log2 fold change (alisertib)	log2 fold change [2]	log2 fold change (gefitinib)	log2 fold change [3]	log2 fold change (lapatinib)	log2 fold change (pictilisib)
TXN2 (UniProt Q99757)	0.039	0.015	0.211	0.108	-0.19	-0.015	0.042	-0.023	-0.078	-0.186
TTI2 (UniProt Q6NXR4)	0.012	0.06	-0.008	-0.04	0.028	-0.034	-0.081	-0.025	0.033	–
TPM2 (UniProt P07951)	0.503 (active)	-0.024	0.013	-0.026	-0.058	-0.055	-0.003	-0.14	0.166	-0.181
WDR46 (UniProt O15213)	-0.129	0.425	0.075	0.156	-0.162	0.037	-0.036	-0.018	-0.006	-0.052
TRAPPC6B (UniProt Q86SZ2)	0.055	-0.023	0.012	-0.023	-0.009	-0.003	0.042	0.028	0.019	0.02
UCHL5 isoform 3 (UniProt Q9Y5K5)	0.229	-0.13	0.227	0.057	0.072	0.036	-0.04	0.16	-0.07	–
VRK2 (UniProt Q86Y07)	-0.009	0.075	0	-0.066	0.042	0.003	0.018	-0.027	-0.003	-0.06
USP15 (UniProt Q9Y4E8)	0.027	-0.004	0.051	-0.018	-0.043	0.016	0.028	-0.05	-0.021	-0.027
TRAPPC11 (UniProt Q7Z392)	0.015	-0.018	0.024	-0.039	-0.052	-0.03	-0.012	-0.019	-0.014	0.042
TMEM87B (UniProt Q96K49)	-0.064	-0.046	-0.108	-0.05	-0.133	-0.002	0.063	0.036	0.026	0.055
TRAPPC8 (UniProt Q9Y2L5)	0.032	-0.017	0.03	-0.059	0.003	0.013	0.009	-0.021	0.021	-0.001
VAMP7 (UniProt P51809)	0.035	-0.095	-0.005	-0.111	-0.072	0.099	0.033	0.012	-0.005	-0.001
TMEM70 (UniProt Q9BUB7)	-0.041	-0.157	-0.009	-0.016	0.126	-0.118	-0.026	0.106	-0.039	0.059
VDAC1 (UniProt P21796)	0	-0.036	-0.01	-0.004	-0.033	-0.023	-0.007	0.052	0	0.002
WDR47 (UniProt O94967)	0.057	-0.014	-0.006	-0.071	0.21	-0.029	-0.001	0.061	-0.007	0.077
TXNL1 (UniProt O43396)	0.169	0.075	0.047	-0.003	-0.005	0.084	0.05	-0.001	0.006	0.017
VPS33B (UniProt Q9H267)	0.027	0.011	0.026	-0.036	-0.116	-0.046	0.118	-0.147	0.011	-0.035
USP48 isoform 8 (UniProt Q86UV5)	0.155	-0.075	0.089	-0.03	0.12	-0.267	0.093	-0.018	0.002	0.016
VPS51 (UniProt Q9UID3)	0.029	-0.024	-0.01	-0.098	-0.092	0.055	0.019	-0.057	-0.032	0.013
TMEM179B (UniProt Q7Z7N9)	-0.019	-0.162	-0.205	0.088	-0.007	-0.03	0.039	0.175	0.032	0.036
TMEM164 (UniProt Q5U3C3)	0.045	-0.306	-0.039	-0.031	0.211	0.098	-0.013	0.198	-0.06	0.008
TXNIP (UniProt Q9H3M7)	-0.013	-0.148	0.172	0.035	-0.198	-0.074	0.002	-0.119	0.228	0.142
VPS41 (UniProt P49754)	0.004	-0.085	0.015	-0.068	0.038	-0.032	-0.002	-0.063	0.008	-0.028
UTP14A (UniProt Q9BVJ6)	-0.114	0.336	-0.022	0.161	-0.077	-0.111	-0.062	-0.138	0.156	-0.174
TRAPPC3 (UniProt O43617)	-0.141	-0.069	-0.037	-0.025	-0.055	0.012	0.007	0.067	0.023	0.023
TUBAL3 (UniProt A6NHL2)	-0.037	-0.058	-0.064	-0.218	0.048	0	-0.059	0.015	0.075	0.052
UQCR10 (UniProt Q9UDW1)	-0.084	-0.05	-0.02	0.031	-0.005	0.037	-0.028	0.022	-0.038	-0.063
VTI1B (UniProt Q9UEU0)	-0.089	-0.027	-0.063	-0.026	0.046	0	-0.023	0.137	0.002	0.061
VPS8 (UniProt Q8N3P4)	0.092	0.001	0.043	-0.03	0.133	0.01	0.076	-0.025	0.046	0.055
UBE4A isoform 2 (UniProt Q14139)	0.037	-0.023	-0.003	0.008	-0.003	-0.024	-0.056	-0.073	0.022	0.016
